Screening results: PubChem, National Center for Advancing Translational Sciences (NCATS)
HT1080-NT tox = qHTS for induction of synthetic lethality in tumor cells producing 2HG: qHTS for the HT-1080-NT fibrosarcoma cell line | actives 1.6% (n = 360,000) | HT-1080-NT fibrosarcoma viability, CellTiter-Glo ATP luminescence, 48 h | Potency, µM (doses to about 46.1 µM), without a hit: at the highest dose activity, negative = less viability, hits mostly cytotoxic | AID 686970, 2013;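 further: NT is the 2HG producing partner of a matched IDH1 knockdown line; 0% = DMSO-treated cells and -100% = media-only wells without cells; nearly all actives have a fitted effect of over 55% in size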
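HT-1080-NT; 750 cells/well; 5% FBS RPMI; 48 h compound, 37 degrees C; CellTiter-Glo luminescence; curve fitting and curve-class assignment.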
DT40 TDP1 CPT = qHTS for Inhibitors of human tyrosyl-DNA phosphodiesterase 1 (TDP1): qHTS in cells in presence of CPT. AID 686979, 2013. Potency, µM (highest dose often 46.2 µM), without a hit: top-dose activity change, negative = growth inhibition, hits mostly inhibitors. actives 12% (n = 420,000). chicken DT40 Tdp1-/-;hTDP1 cells + 20 nM CPT, ATP luminescence, 48 h; further: nearly all actives have a fitted effect of over 55% in size
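Cell growth measured by CellTiter-Glo luminescence after a minimum 48 h, 37 C compound exposure with 20 nM CPT in Tdp1-knockout DT40 cells stably expressing hTDP1, seeded 400/well; qHTS titration format.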
TDP1 cell noCPT = qHTS for Inhibitors of human tyrosyl-DNA phosphodiesterase 1 (TDP1): qHTS in cells in absence of CPT; actives 15% (n = 420,000); DT40 Tdp1-/- hTDP1 cells, no CPT, ATP luminescence, 48 h; Potency, µM (highest dose often 46.2 µM), without a hit: at the highest dose activity change, negative = growth inhibition, most hits filed as inhibitors; further: nearly all actives have a fitted effect of over 55% in size
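Camptothecin absent (DMSO only). Human TDP1-complemented DT40 knockout cells, 400 cells/well, 37 °C for minimum 48 hr; ATP measured via CellTiter-Glo, 30 min dark incubation, luminescence.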
HT1080 IDH1KD tx = qHTS for induction of synthetic lethality in tumor cells producing 2HG: qHTS for the HT-1080-IDH1KD cell line. HT-1080 IDH1 knockdown viability, ATP luminescence, 48 h. Potency, µM (titrated, usually from 46.1 µM), for the others: at the highest dose activity, negative = toxicity, most hits filed as cytotoxic. actives 2% (n = 360,000). AID 686971, 2013;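 further: 0% = DMSO wells and -100% = cell-free medium wells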
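IDH1KD HT-1080 cells, 750/well, RPMI + 5% FBS; compound pinned after 2 h settling; 48 h, 37 °C; CellTiter-Glo luminescence; % activity normalised to DMSO and no-cell wells; curves fitted, classed by r2 and efficacy.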
KB-V1 MDR tox = qHTS assay for MDR1-selective chemotherapeutics: Primary screen using the drug-selected MDR subline cells KB-V1 | AID 1347076, 2019 | KB-V1 MDR cells viability, CellTiter-Glo, 72 h | actives 3.4% (n = 400,000) | Potency, µM (series often up to 46.1 µM), usual class: cytotoxic; further: nearly all actives have a fitted effect of over 60% in size
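In this primary screen, KB-V1 cells overexpressing P-gp are incubated with library compounds (lowest to highest concentration) for 72 h at 37 degrees C before a luminescent ATP viability read.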
KB-3-1 tox = qHTS assay for MDR1-selective chemotherapeutics: Primary screen using the parental adenocarcinoma cell KB-3-1; KB-3-1 viability, CellTiter-Glo ATP luminescence, 72 h; Potency, µM (series often up to 46.1 µM), actives largely listed as cytotoxic; actives 1.4% (n = 400,000); AID 1347075, 2019; further: nearly all actives have a fitted effect of over 60% in size
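Screening of KB-3-1 cells (DMEM, 10% FBS, phenol-red free) ran from lowest to highest compound concentration; after 72 h at 37 °C viability was read luminescently and curves fitted.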
Active calls of the source: *; i = inactive; u = inconclusive; x = no result given; [ ] = remark or other dose. Rows were chosen to be rich in hits. Some 19% of all compounds tested hit in one or more screens of this group. The call rests on the fitted dose curve; in most records, active means well fitted curve in the direction sought with a large enough effect; inconclusive means small, poorly fitted or top-dose-only effect, or another doubt; inactive means no such curve, though single readings can be large; an effect the other way counts as inactive or inconclusive. Unless noted, on the % scale 0 is the no-effect control and ±100 the full control effect; potency means the concentration at half of the fitted maximal effect.

SMILES	HT1080-NT tox	DT40 TDP1 CPT	TDP1 cell noCPT	HT1080 IDH1KD tx	KB-V1 MDR tox	KB-3-1 tox
COc1ccc(C(=O)CCc2ccccc2)cc1	15.2%	1.5%	-2.4%	22.4%	i	i
Cc1cccc(C(C)C)c1NC(=O)C1CN(S(=O)(=O)c2ccccc2)CCN1S(=O)(=O)c1ccccc1 (configuration not stated)	7.5%	25.9µM*	18.4µM*	2.5%	4.11µM*	i
N#CCC1c2ccccc2CCN1C(=O)Nc1cccc(Cl)c1 (configuration not stated)	-14.0%	u	u	u	16.4µM*	i
CC1=C(C(=O)N2CCOCC2)CC(CC(=O)NC(c2ccccc2)c2ccccc2)C(=O)N1CCC1=CCCCC1 (configuration not stated)	-19.1%	u	u	-17.0%	10.3µM*	i
CC(C)OC(=O)C(C#N)c1nc2ccccc2nc1N1CCCC1 (configuration not stated)	-9.9%	-20.8%	u	-7.3%	i	i
O=C(COc1ccccc1)NCC(=O)Nc1cccc2ccccc12	-2.5%	2.8%	-21.3%	-3.3%	18.4µM*	u
COc1ccc(CNS(=O)(=O)c2ccc(-c3cc(C(F)(F)F)on3)s2)cc1OC	x	9.2µM*	5.17µM*	x	x	x
CCN(CCNC(=O)C1CCN(S(=O)(=O)c2c(C)noc2C)CC1)c1ccccc1	-3.9%	u	23.1µM*	-1.4%	i	i
CC(=O)N[C@@H](Cc1c[nH]c2ccccc12)C(=O)O	x	-0.7%	2.9%	x	x	x
CCOC(=O)C1CCN(C(=O)COC(=O)CN(C)S(=O)(=O)c2ccc(NC(C)=O)cc2)CC1	1.1%	4.7%	4.2%	1.7%	i	i
Cc1cc(NC(=O)Cn2cnc3sc(C)c(-c4ccccc4)c3c2=O)no1	-6.6%	-1.4%	-4.7%	-14.8%	20.6µM*	i
CCSc1ccccc1C(=O)N1CCC2(CC1)CC(=O)c1ccccc1O2	-1.1%	-45.6%	16.4µM*	-2.2%	i	i
CCCCCC(=O)N1C[C@@H](n2cc(C3CC3)nn2)[C@H](O)C[C@@H]1c1ccccc1	-3.4%	u	u	-2.2%	i	i
COc1ccc(CN2C(=O)C(NC(=O)c3ccc(C)cc3)(C(F)(F)F)N=C2c2ccccc2)cc1 (configuration not stated)	x	23.1µM*	23.1µM*	x	i	i
O=C(c1ccc(Cl)cc1)c1cccc(O)c1	9.1%	u	u	-3.1%	u	i
COc1ccc(C2=NOC(Cn3nc(C(=O)NCc4ccccc4OC)cc3-c3ccccc3)C2)cc1 (configuration not stated)	0.9%	23.1µM*	20.6µM*	-0.9%	i	i
O=C(CC1(O)C(=O)N(C/C=C/c2ccccc2)c2ccccc21)c1ccccn1 (configuration not stated)	u	1.26µM*	0.891µM*	10µM*	u	u
COc1ccccc1N1CCN(C(=O)c2ccc3noc(-c4ccccc4)c3c2)CC1	-16.3%	u	u	-11.5%	u	i
O=C(Nc1ccc2c(c1)OCO2)c1cc(C2CCCCN2S(=O)(=O)Cc2ccccc2)on1 (configuration not stated)	-0.3%	-9.7%	-25.3%	-2.2%	i	i
O=C(CSc1nc(C2CCCCC2)n(-c2ccccc2)n1)NCCN1C(=O)CSC1=O	3.4%	-18.0%	-27.0%	-3.3%	i	i
COc1ccc(/C=C2/CCCC(CN(C)C)C2=O)cc1 (configuration not stated)	5.7%	0.517µM*	0.581µM*	8.2µM*	u	u
Cc1ccc(OCCCC(=O)Nc2ccc(Cl)c(S(=O)(=O)N3CCOCC3)c2)cc1	-19.6%	u	18.4µM*	-20.8%	7.31µM*	14.6µM*
Cc1cc(NC(=O)CSc2nccn2-c2cccc(C)c2C)no1	u	u	20.6µM*	u	10.3µM*	u
CC1(C)C[C@H](O)[C@]2(CO)[C@H](O)C[C@]3(C)C(=CCC4[C@@]5(C)CC[C@H](O)C(C)(C)C5CC[C@]43C)[C@@H]2C1 (some centres not stated)	20.6µM*	u	23.1µM*	u	u	u
COc1cc2c(C(=O)N3CCN(c4cc(Cl)ccc4C)CC3)cn(CC(C)C)c(=O)c2cc1OC	x	u	-18.2%	x	i	u
SMILES	HT1080-NT tox	DT40 TDP1 CPT	TDP1 cell noCPT	HT1080 IDH1KD tx	KB-V1 MDR tox	KB-3-1 tox
CN(Cc1ccccc1)C(=O)COC(=O)c1cc(=O)[nH]c2ccccc12	0.0%	-19.8%	2.7%	3.3%	x	x
O=c1oc(Nc2cccc(F)c2)nc2ccccc12	-9.8%	u	u	-6.4%	u	i
CCOC(=O)c1nc2sc3c(c2c(=O)n1C(C)C(=O)OCC)CCCC3 (configuration not stated)	-1.2%	10.3µM*	u	14.0%	i	i
O=C(COCc1cc(-c2ccco2)on1)Nc1cccc(Cl)c1Cl	x	u	-9.6%	x	i	i
O=C(O)/C=C/c1cn(Cc2ccccc2Cl)nc1-c1ccccc1	-6.4%	u	u	-4.8%	i	i
COc1cc(-c2c(-c3ccsc3)sc3ccccc23)cc(OC)c1OC	-12.9%	0.9%	5.5%	-9.0%	i	i
COc1cc(-c2cc(C(=O)N3CCN(c4ccccn4)CC3)c3ccccc3n2)cc(OC)c1OC	5.9%	u	23.1µM*	-10.9%	u	u
COC(=O)C1=C(C)N(Cc2ccccc2)C(=O)N[C@H]1c1ccco1	0.0%	-10.6%	0.6%	0.0%	u	i
Cc1cc(C)cc(NC(=O)Nc2nnc(N(C)C3CCCCC3)s2)c1	x	14.6µM*	u	x	i	i
CN1CCN(C(=O)CCN2C(=O)/C(=C/c3cccc(Br)c3)SC2=S)CC1	14.6µM*	u	11.6µM*	u	i	u
CSCC[C@H](NC(=O)OC(C)(C)C)C(=O)N/N=C/c1cccc2nccnc12	-28.4%	u	u	-17.2%	i	i
O=C1CC[C@@H](O)CCN1CC[C@H](Sc1ccccc1)c1ccccc1	-15.0%	u	u	1.2%	u	i
O=C(Nc1ccc(Cl)c(Cl)c1)C1CCN(C(=O)c2ccco2)CC1	-4.7%	16.4µM*	14.6µM*	-29.7%	u	u
CNC(=S)NC1CC2CCC(C1)N2Cc1ccccc1 (configuration not stated)	-0.1%	-4.4%	-4.5%	16.3%	i	i
CCSc1nn(CC(=O)Nc2cccc(CC)c2)c(N)c1S(=O)(=O)c1ccccc1	x	u	14.6µM*	x	i	u
C[C@@H]1CN([C@@H](C)CO)C(=O)c2cc(N(C)C)ccc2O[C@@H](C)CCCCO[C@@H]1CN(C)S(=O)(=O)c1cccs1	-7.4%	18.4µM*	16.4µM*	-12.1%	u	i
